Laboratory results: PubChem BioAssay (NCATS)
Results filed as inconclusive are left out. Entries that show only a call come without a potency. Calls of active or inactive are those of the source. Unless noted, the call rests on the fitted dose curve.

How the values were obtained:
[1] = qHTS assay for small molecule agonists of retinoid X receptor alpha signaling (AID 588544); settings: HEK293T RXRa-UAS-bla, beta-lactamase reporter, 18 h; 530 nm emission
[2] = biological target: Retinoic acid receptor RXR-alpha (Homo sapiens) (UniProt P19793); assay: as above; settings: HEK293T RXRa-UAS-bla, beta-lactamase reporter, 18 h; series mostly up to 76.7 µM
[3] = biological target: Thyroid hormone receptor beta (Homo sapiens) (UniProt P10828); assay: qHTS assay for small molecule agonists of thyroid hormone receptor beta signaling (AID 588545); settings: TR-UAS-bla GripTite HEK 293, beta-lactamase ratio, agonist mode, 18 h, percent of T3 response, DMSO as zero; series mostly up to 76.7 µM
Outline: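 Stimulation of a TR-driven beta-lactamase reporter was quantified in GripTite HEK 293 cells. Compound series ran for 18 hrs; curves were normalized to T3 and DMSO controls and fitted to yield EC50.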

[4] = qHTS assay for small molecule antagonists of retinoid X receptor alpha signaling (AID 588546; active means well fitted inhibition curve with a large enough effect in the signal ratio, with a control signal flat, not every such curve was filed as active; the % refers to the signal ratio;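 further: cells stimulated with 9-cis-retinoic acid as agonist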); settings: HEK293T RXRa-UAS-bla, beta-lactamase ratio, antagonist mode; measured here: W530 green channel, cytotoxicity proxy
Outline: (§1)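 Beta-lactamase reporter inhibition, read as CCF4 fluorescence ratio (ex 405, em 460/530 nm) after 2 h at RT. HEK293T UAS-bla cells, 2500/well, were stimulated with 9-cis-RA at 500 or 100 nM final alongside test compound for 18 h at 37 C.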

[5] = biological target: Retinoic acid receptor RXR-alpha (Homo sapiens) (UniProt P19793); assay: as above; settings: HEK293T RXRa-UAS-bla, beta-lactamase ratio, antagonist mode
Outline: as §1

[6] = biological target: Voltage-gated inwardly rectifying potassium channel KCNH2 (Homo sapiens) (UniProt Q12809); assay: qHTS Assay for Small Molecule Inhibitors of the Human hERG Channel Activity (AID 588834; active means well fitted curve in the direction sought with a large enough effect; an effect the other way counts as inactive or inconclusive;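 further: top concentration of the series differs between compounds; lower thallium flux fluorescence means stronger hERG block; nearly all actives have a fitted effect of over 50% in size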); settings: U2OS BacMam hERG, FluxOR thallium flux fluorescence; series mostly up to 92.2 µM
Outline: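 Kinetic FDSS fluorescence; U2OS + hERG BacMam (~100 virus particles/cell); FluxOR Tl+ flux; ~10 min cpd; AC50 (Hill).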

[7] = qHTS assay for small molecule agonists of the antioxidant response element (ARE) signaling pathway (AID 651741; active means well fitted activation curve with a large enough effect in the signal ratio; the % refers to the signal ratio); settings: HepG2 ARE-bla reporter, beta-lactamase FRET ratio, 16 h; series mostly up to 96 µM
Outline: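 Compounds in DMSO are pinned onto HepG2 ARE-bla cells (2,000/well) that were preincubated 5 h; plates stay 16 h at 37 C, then beta-lactamase activity is detected with LiveBLAzer B/G substrate by fluorescence.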

[8] = qHTS assay for small molecule activators of the p53 signaling pathway (AID 651743; active means well fitted activation curve with a large enough effect in the signal ratio, not every such curve was filed as active; the % refers to the signal ratio); settings: HCT-116 p53RE-bla, beta-lactamase FRET ratio, 16 h; stronger effect = higher value
Outline: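 Cell-based beta-lactamase reporter (p53 response elements, HCT-116 background). After a 5-hour preincubation, cells received compound for 16 hours at 37 C; substrate development ran 2 hours at room temperature.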

[9] = qHTS assay for small molecule activators of the nuclear factor-kappa B (NF-kB) signaling pathway (AID 651749; active means well fitted activation curve with a large enough effect in the signal ratio; the % refers to the signal ratio); settings: NF-kB-bla ME-180 cells, beta-lactamase FRET ratio, 16 h; stronger effect = higher value
Outline: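 Screening used 2,000 ME-180 reporter cells per well exposed to pinned compound (23 nL) or DMSO; after 16 hr at 37C, beta-lactamase expression under NF-kB control was assessed through FRET.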

[10] = qHTS assay for small molecule disruptors of the mitochondrial membrane potential - 1 hr assay (AID 651754); settings: series mostly up to 92.2 µM; further: nearly all actives have a fitted effect of over 35% in size
Outline: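 HepG2, 2,000 cells/well, overnight attachment; cpd or DMSO 1 hr, 37C/5% CO2; Mito-MPS dye 30 min, 37C; fluorescence monomer (490/535) and aggregate (540/590).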

[11] = qHTS assay for small molecule disruptors of the mitochondrial membrane potential - 5 hr assay (AID 651755); settings: JC-1-type ratio dye; series mostly up to 92.2 µM; further: nearly all actives have a fitted effect of over 40% in size
Outline: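 HepG2 cells, attached overnight at 37C, were exposed to compound or DMSO for 5 hr at 37C, 5% CO2. Mito-MPS dye was then added for 30 min, and fluorescence read at 490/535 nm (monomers) and 540/590 nm (aggregates).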

[12] = biological target: Tumor necrosis factor (Homo sapiens) (UniProt P01375); assay: qHTS assay to identify small molecules that stimulate Tumor Necrosis Factor-alpha (TNF-alpha) secretion (AID 651757; active means well fitted curve in the direction sought with a large enough effect in the signal ratio; the % refers to the signal ratio); settings: Human cells, HTRF 665/615 ratio; series mostly up to 92.2 µM
Outline: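 Read-out is HTRF, a TR-FRET sandwich of cryptate- and XL665-labeled anti-TNF-alpha antibodies detecting cytokine secreted by THP-1 cells. Cells had been incubated with test compounds at 37 C for 17 hrs beforehand.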

[13] = qHTS assay for environmental chemicals that activate the Aryl hydrocarbon Receptor (AhR) signaling pathway (AID 651777; active means well fitted curve in the direction sought with a large enough effect; an effect the other way counts as inactive or inconclusive; further: nearly all actives have a fitted effect of over 15% in size); settings: 1A2-DRE human hepatoma cells, luciferase, 24 h; activation: stronger effect = higher value
Outline: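 Luminescence (One-Glo, 30 min, room temperature) reports AhR-driven luciferase in stably transfected human hepatoma cells bearing DRE and CYP1A2 promoter. Cells (1,200/well) were treated with compound for 24 hr at 37 C in qHTS format.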

[14] = qHTS assay for small molecule agonists of the antioxidant response element (ARE) signaling pathway measured by Nrf2-dependant transcriptional activity (AID 720636; active means well fitted curve in the direction sought with a large enough effect in the repeat runs; an effect the other way counts as inactive or inconclusive); settings: ARE-luc HepG2, Nrf2 luciferase reporter, 16 h; series mostly up to 92.4 µM
Outline: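 Nrf2-dependent transcription read as ONE-Glo luciferase signal from ARE-luc HepG2 reporter cells after 16 hr compound treatment at 37 C, 5% CO2, in assay medium with 1% dialyzed FBS.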

[15] = qHTS assay for small molecule antagonists of the retinoid-related orphan receptor gamma (ROR-gamma) signaling pathway - cell viability counter screen (AID 720652; active means well fitted curve in the direction sought with a large enough effect in the repeat runs; an effect the other way counts as inactive or inconclusive;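 further: compound exposure lasted 16 hr before ATP read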); settings: RORgamma reporter cell line viability counter screen; series mostly up to 92.2 µM
Outline: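 Luminescence from CellTiter-Glo after 30 min at room temperature reported cellular ATP as the cytotoxicity measure. Cells were the CHO reporter line with doxycycline-induced ROR-gamma expression, exposed to compound for 16 hr at 37 C.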

[16] = qHTS assay for small molecule agonists of the antioxidant response element (ARE) signaling pathway measured by Nrf2-dependant transcriptional activity - cell viability counter screen (AID 720653; active means well fitted curve in the direction sought with a large enough effect in the repeat runs; an effect the other way counts as inactive or inconclusive); settings: ARE-bla HepG2 viability, CellTiter-Glo ATP luminescence, 16 h; stronger effect = lower value
Outline: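 ARE-bla HepG2 cells (2,000/well) rested 5 hrs at 37C/5% CO2, then exposed to compounds in DMSO for 16 hrs. Viability was read in the same wells as intracellular ATP by luminescence, 30 min at room temperature after reagent addition.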

[17] = biological target: Thyroid hormone receptor beta (Homo sapiens) (UniProt P10828); assay: qHTS assay for small molecule antagonists of thyroid hormone receptor beta signaling (AID 588547; active means well fitted inhibition curve with a large enough effect in the signal ratio, with a control signal flat, not every such curve was filed as active; the % refers to the signal ratio;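 further: cells stimulated with 0.4 nM T3 agonist during compound exposure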); settings: TR-UAS-bla HEK293, beta-lactamase ratio, antagonist mode, 18 h
Outline: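 TR-UAS-bla GripTite HEK293 cells in 2% charcoal/dextran FBS medium were preincubated 4 h at 37 C, given compound (0.59 nM to 92 uM) plus 0.4 nM T3 (final) for 18 h, then CCF4 for 2 h at RT; Hill fit gave IC50.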

[18] = qHTS assay to identify small molecules that stimulate interleukin-8 (IL-8) secretion (AID 651758; active means well fitted activation curve with a large enough effect in the signal ratio; the % refers to the signal ratio); settings: HTRF ratio (665/615); series mostly up to 92.2 µM
Outline: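 THP-1, 2000 cells/well; cpd 16 h, 37 C; add cryptate + XL665 anti-IL-8 Abs; RT 1-3 h; TR-FRET read.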

[19] = biological target: Nuclear receptor ROR-gamma (Homo sapiens) (UniProt P51449); assay: qHTS assay for small molecule antagonists of the retinoid-related orphan receptor gamma (ROR-gamma) signaling pathway (AID 651802; active means well fitted curve in the direction sought with a large enough effect; an effect the other way counts as inactive or inconclusive;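 further: luciferase reporter luminescence driven by ROR response element; nearly all actives have a fitted effect of over 60% in size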); settings: ROR-gamma antagonist cell reporter assay; series mostly up to 92.2 µM
Outline: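 CHO, TET-inducible ROR + RORE-LUC reporter, 1536-well qHTS. Compound pinned, doxycycline added, 16hr 37C/5% CO2. ONE-Glo, 30 min RT, luminescence; signal drop scored as antagonism.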

[20] = biological target: Peroxisome proliferator-activated receptor alpha (Homo sapiens) (UniProt Q07869); assay: qHTS assay for small molecule agonists of the peroxisome proliferator-activated receptor alpha (PPARalpha) signaling pathway (AID 651778; active means well fitted curve in the direction sought with a large enough effect; an effect the other way counts as inactive or inconclusive); settings: PathHunter PPARalpha complementation, chemiluminescence, 6 h; stronger effect = higher value
Outline: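 Cells plated at 2,000/well and held overnight at 37 C, 5% CO2, then compound added by pin tool for 6 hr; after PathHunter detection reagent and 60 min at room temperature, chemiluminescence from enzyme complementation was read.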

Chain of Tumor necrosis factor (Homo sapiens) (P01375 whole entry, looked up): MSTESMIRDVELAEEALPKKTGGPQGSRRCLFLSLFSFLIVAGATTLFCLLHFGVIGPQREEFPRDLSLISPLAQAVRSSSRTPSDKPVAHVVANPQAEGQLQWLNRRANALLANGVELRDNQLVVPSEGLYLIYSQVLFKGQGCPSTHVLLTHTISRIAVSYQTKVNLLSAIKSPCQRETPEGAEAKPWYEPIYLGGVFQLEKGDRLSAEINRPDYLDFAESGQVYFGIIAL
Chain of Thyroid hormone receptor beta (Homo sapiens) (P10828 whole entry, looked up): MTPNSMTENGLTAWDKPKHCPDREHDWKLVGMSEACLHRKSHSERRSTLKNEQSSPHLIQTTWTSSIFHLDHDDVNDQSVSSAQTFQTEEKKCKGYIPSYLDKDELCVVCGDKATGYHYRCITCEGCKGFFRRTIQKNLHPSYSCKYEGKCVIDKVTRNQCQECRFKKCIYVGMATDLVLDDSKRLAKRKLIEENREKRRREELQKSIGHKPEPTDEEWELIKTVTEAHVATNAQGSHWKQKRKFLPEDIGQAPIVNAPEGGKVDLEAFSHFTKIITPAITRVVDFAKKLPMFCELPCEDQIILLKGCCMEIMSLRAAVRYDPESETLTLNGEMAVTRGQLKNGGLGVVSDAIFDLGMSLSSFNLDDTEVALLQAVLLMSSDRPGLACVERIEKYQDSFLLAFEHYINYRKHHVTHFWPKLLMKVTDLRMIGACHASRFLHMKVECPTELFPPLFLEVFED
Chain of Voltage-gated inwardly rectifying potassium channel KCNH2 (Homo sapiens) (Q12809 whole entry, looked up): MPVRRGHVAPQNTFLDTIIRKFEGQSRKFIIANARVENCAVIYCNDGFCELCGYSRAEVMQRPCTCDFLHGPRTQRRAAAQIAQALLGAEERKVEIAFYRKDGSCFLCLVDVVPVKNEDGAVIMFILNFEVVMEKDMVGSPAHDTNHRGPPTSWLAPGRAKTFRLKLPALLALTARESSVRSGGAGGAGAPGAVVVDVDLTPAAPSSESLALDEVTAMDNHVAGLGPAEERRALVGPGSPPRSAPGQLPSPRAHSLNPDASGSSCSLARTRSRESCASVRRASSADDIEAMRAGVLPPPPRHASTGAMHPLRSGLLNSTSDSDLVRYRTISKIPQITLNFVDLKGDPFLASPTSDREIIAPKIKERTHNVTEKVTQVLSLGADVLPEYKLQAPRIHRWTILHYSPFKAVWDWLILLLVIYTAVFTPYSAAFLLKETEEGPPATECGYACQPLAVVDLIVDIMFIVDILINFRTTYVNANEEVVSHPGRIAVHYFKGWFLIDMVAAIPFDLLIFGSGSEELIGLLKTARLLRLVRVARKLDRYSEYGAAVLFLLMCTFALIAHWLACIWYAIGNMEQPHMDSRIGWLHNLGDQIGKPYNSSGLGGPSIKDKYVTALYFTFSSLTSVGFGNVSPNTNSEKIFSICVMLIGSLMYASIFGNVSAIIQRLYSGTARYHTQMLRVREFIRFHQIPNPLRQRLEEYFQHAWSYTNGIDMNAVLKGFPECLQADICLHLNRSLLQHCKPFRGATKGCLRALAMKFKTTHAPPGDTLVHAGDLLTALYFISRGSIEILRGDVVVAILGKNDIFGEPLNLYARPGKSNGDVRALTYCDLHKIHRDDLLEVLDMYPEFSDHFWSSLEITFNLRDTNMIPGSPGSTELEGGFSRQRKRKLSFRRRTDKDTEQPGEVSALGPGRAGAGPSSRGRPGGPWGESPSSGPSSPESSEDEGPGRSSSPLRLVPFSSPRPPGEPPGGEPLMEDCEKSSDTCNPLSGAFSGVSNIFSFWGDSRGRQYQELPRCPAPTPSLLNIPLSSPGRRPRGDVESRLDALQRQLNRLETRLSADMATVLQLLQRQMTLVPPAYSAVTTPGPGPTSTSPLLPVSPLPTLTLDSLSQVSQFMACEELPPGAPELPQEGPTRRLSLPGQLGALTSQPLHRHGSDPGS
Chain of Retinoic acid receptor RXR-alpha (Homo sapiens) (P19793 whole entry, looked up): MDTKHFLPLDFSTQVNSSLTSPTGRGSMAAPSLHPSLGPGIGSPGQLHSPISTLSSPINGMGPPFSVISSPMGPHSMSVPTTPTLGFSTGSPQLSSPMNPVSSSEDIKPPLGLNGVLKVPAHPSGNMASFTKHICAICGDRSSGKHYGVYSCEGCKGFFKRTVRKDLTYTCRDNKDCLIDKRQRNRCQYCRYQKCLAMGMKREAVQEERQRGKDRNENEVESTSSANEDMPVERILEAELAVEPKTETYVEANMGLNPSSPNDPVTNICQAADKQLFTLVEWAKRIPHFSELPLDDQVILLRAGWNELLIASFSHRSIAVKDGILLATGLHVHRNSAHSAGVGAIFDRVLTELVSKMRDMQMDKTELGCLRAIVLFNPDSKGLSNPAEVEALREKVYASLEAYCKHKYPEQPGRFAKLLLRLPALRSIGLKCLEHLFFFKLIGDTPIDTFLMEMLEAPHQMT
Chain of Nuclear receptor ROR-gamma (Homo sapiens) (P51449 whole entry, looked up): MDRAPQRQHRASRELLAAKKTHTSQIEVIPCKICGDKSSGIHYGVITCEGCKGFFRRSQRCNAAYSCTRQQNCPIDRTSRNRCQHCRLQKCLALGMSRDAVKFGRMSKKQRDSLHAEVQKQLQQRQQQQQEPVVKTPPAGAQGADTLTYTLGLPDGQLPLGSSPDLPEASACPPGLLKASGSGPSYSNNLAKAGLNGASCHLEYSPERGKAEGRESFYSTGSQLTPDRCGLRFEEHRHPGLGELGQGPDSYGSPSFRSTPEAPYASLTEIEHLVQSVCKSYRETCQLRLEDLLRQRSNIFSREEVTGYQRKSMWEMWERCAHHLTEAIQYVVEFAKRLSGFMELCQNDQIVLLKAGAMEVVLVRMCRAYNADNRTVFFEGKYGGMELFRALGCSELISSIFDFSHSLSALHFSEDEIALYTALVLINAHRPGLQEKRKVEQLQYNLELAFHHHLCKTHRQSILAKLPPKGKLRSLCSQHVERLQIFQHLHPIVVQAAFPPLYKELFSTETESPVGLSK
Chain of Peroxisome proliferator-activated receptor alpha (Homo sapiens) (Q07869 whole entry, looked up): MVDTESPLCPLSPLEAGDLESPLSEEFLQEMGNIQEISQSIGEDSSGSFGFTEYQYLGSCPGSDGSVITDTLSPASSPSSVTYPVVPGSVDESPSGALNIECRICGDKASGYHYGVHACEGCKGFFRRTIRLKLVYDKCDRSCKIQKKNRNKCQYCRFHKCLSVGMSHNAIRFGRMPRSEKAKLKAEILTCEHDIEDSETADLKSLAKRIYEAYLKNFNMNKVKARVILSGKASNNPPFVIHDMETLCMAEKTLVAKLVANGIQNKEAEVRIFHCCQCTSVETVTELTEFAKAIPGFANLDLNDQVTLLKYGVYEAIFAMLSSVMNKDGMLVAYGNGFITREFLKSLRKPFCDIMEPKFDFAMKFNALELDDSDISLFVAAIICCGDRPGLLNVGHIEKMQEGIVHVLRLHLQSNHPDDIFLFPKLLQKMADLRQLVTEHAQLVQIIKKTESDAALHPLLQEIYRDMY

Structure (SMILES)	max response [1] [%]	outcome [2]	outcome [3]	max response [4] [%]	max response [5]	Potency [6]	Potency [7]	activation [8]	activation [9]	Potency [10]	Potency [11]	Potency [12]	activation [13]	outcome [14]	Potency [15]	max response [16]	activity change % (negative = inhibition) [17]	Potency [18]	Potency [19]	max response [20]
NCCCCCCN	1.96	inactive	inactive	-3.24	17.1% (inactive)	inactive	inactive	-1.12% (inactive)	-0.106% (inactive)	inactive	inactive	inactive	0.0666% (inactive)	inactive	inactive	-0.206% (inactive)	–	–	–	–
O=[N+]([O-])c1cccc(C(F)(F)F)c1	-15.5	inactive	inactive	-3.15	-2.39% (inactive)	–	–	2.87% (inactive)	–	inactive	inactive	inactive	0.319% (inactive)	inactive	inactive	14.6% (inactive)	8.91% (inactive)	inactive	inactive	–
C=C(C)OC(C)=O	12.6	inactive	–	12.2	-11.4% (inactive)	inactive	inactive	-0.827% (inactive)	-0.753% (inactive)	inactive	inactive	inactive	-1.07% (inactive)	inactive	inactive	7.41% (inactive)	24.9% (inactive)	–	inactive	-3.39% (inactive)
COC(=O)CC#N	-7.46	inactive	–	-3.78	-0.774% (inactive)	inactive	inactive	-2.67% (inactive)	-0.54% (inactive)	inactive	–	inactive	-0.763% (inactive)	inactive	inactive	-4.65% (inactive)	2.83% (inactive)	inactive	inactive	-2.71% (inactive)
CNC(=O)c1ccccc1	-5.28	inactive	–	-1.2	15.4% (inactive)	inactive	inactive	1.09% (inactive)	-1.22% (inactive)	inactive	inactive	inactive	-0.192% (inactive)	inactive	inactive	-3.92% (inactive)	-4.06% (inactive)	–	–	-1.17% (inactive)
CCNc1ccccc1	-5.14	inactive	inactive	–	–	inactive	–	-2.34% (inactive)	–	inactive	inactive	inactive	0.398% (inactive)	inactive	–	–	-13.9% (inactive)	–	inactive	-1.14% (inactive)
